Compound activity: PubChem BioAssay, National Center for Advancing Translational Sciences (NCATS)
PLK1 PBD inh = blocks phosphopeptide binding to human PLK1 polo-box domain | Plk1 PBD binding of FITC phosphopeptide, fluorescence polarization | Potency, µM, without a hit: max response, negative = inhibition, actives largely listed as inhibitors | actives 2.8% (n = 360,000) | AID 720504; further: potency means the concentration at half of the fitted maximal effect; series mostly up to about 57 µM; on the % scale 0 is the no-effect control and ±100 the full control effect; nearly all actives have a fitted effect of over 65% in size
PI5P4Ka inh = blocks human PI5P4K alpha kinase activity; P48426; max response, %; PI5P4Kalpha enzyme, ADP-Glo luminescence, 60 min; hits give low values; actives 1.2% (n = 330,000); active means max response of -50% or lower; inconclusive means between -30% and -50%; inactive means -30% or higher; further: value at the top dose of about 77 µM; on the % scale 0 is the no-effect control and ±100 the full control effect
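Reactions run in 0.038 M HEPES pH 7.4, 0.28 mM EGTA, 0.1% CHAPS and 5% DMSO, with PI5P4Kalpha, substrate, compound and 5 microM ATP final, one hour at room temperature. Readout is ADP-Glo luminescence.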
JMJD2A Tudor inh = JMJD2A Tudor domain (human) inhibition | AlphaScreen JMJD2A-Tudor / H3K4me3 peptide binding | Potency, µM (top dose mostly 114 µM), without a hit: at the highest dose activity change, negative = inhibition, hits mostly inhibitors | actives 4.4% (n = 390,000) | AID 504339; further: potency means the concentration at half of the fitted maximal effect; on the % scale 0 is the no-effect control and ±100 the full control effect; nearly all actives have a fitted effect of over 50% in size
Target sequence (O75164 whole entry, looked up, the tested form may be a part): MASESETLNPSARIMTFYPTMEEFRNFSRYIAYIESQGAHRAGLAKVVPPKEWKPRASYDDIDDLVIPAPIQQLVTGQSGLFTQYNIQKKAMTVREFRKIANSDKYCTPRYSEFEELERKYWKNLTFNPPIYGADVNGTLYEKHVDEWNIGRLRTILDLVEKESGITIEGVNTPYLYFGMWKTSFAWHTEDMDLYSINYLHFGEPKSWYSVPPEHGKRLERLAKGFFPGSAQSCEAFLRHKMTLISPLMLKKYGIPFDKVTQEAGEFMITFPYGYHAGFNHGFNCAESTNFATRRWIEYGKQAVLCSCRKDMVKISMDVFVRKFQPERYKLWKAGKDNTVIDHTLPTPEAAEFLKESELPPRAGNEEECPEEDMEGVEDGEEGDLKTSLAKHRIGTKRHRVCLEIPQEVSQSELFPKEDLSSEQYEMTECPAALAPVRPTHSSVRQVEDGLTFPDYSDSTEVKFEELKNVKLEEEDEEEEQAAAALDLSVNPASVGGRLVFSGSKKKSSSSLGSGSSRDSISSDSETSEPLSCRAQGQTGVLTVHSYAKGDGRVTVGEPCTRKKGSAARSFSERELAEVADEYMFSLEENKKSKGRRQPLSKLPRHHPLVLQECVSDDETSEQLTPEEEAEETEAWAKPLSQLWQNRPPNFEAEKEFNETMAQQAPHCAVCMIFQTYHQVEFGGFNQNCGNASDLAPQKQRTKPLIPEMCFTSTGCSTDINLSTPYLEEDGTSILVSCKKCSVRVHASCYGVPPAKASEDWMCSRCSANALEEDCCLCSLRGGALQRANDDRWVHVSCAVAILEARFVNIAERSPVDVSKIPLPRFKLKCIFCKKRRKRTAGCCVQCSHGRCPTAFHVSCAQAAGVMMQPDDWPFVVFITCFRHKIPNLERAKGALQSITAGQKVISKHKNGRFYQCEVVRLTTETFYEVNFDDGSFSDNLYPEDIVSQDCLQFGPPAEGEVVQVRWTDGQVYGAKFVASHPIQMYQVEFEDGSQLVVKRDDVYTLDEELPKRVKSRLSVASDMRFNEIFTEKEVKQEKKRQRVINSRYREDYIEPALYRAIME
HP1b chromo inh = blocks HP1-beta chromodomain binding to methylated histone tails. AlphaScreen HP1-beta / biotin-H3K9me3 peptide binding. Potency, µM (series often up to 114 µM), for the others: at the highest dose activity change, negative = inhibition, actives largely listed as inhibitors. actives 0.56% (n = 390,000); further: potency means the concentration at half of the fitted maximal effect; nearly all actives have a fitted effect of over 70% in size
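Compound inhibition of the preformed complex between 50 nM HP1-beta and 50 nM biotinylated H3K9me3 peptide was read by AlphaScreen. Buffer was PBS pH 7.4 with 0.01% Tween-20. Incubations ran 30 min at room temperature, with 10 ug/mL donor/acceptor beads.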
BAZ2B block = inhibitors of human BAZ2B bromodomain; Q9UIF8; AlphaScreen BAZ2B-H3K14Ac peptide displacement; Potency, µM (top dose mostly 114 µM), for the others: at the top dose activity change, negative = inhibition, most hits filed as inhibitors; actives 4.4% (n = 360,000); AID 504333; further: potency means the concentration at half of the fitted maximal effect; on the % scale 0 is the no-effect control and ±100 the full control effect; nearly all actives have a fitted effect of over 60% in size
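AlphaScreen displacement: compounds (up to 110uM) incubated 30 min at room temperature with a preformed 50 nM BAZ2B/50 nM biotinylated H3K14Ac peptide complex in PBS pH 7.4 with Tween-20. Donor and acceptor beads at 10 ug/mL final added, 20 min light-protected before reading.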
G9a inh = inhibitors of human histone lysine methyltransferase G9a. G9a H3K9 monomethylation, AlphaScreen, 2 h. Potency, µM (titrated, usually from 102 µM), for inactives: at the highest dose activity, negative = inhibition, actives largely listed as inhibitors. Q96KQ7. actives 8.8% (n = 350,000); further: potency means the concentration at half of the fitted maximal effect; on the % scale 0 is the no-effect control and ±100 the full control effect; nearly all actives have a fitted effect of over 75% in size
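Chemiluminescent proximity detection of H3K9 monomethylation, read after 10 min bead incubation in the dark. Reaction: 20 nM G9a, 500 nM biotin-H3K9 peptide, 20 uM SAM cofactor, 2 h, room temperature, following 15 min enzyme-compound preincubation.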
The depositor's hits bear a star; ? = inconclusive; . = no result shown; [ ] = another dose, or the depositor's remark. A selection: hits, their analogues and other compounds. The true share with any hit is near 12%. Unless noted, the call rests on the fitted dose curve; in most records, active means well fitted curve in the direction sought with a large enough effect; inconclusive means small, poorly fitted or top-dose-only effect, or another doubt; inactive means no such curve, though single readings can be large; an effect the other way counts as inactive or inconclusive.

SMILES | PLK1 PBD inh | PI5P4Ka inh | JMJD2A Tudor inh | HP1b chromo inh | BAZ2B block | G9a inh
CC(C)(C)C(=O)Nc1sc2c(c1C(=O)Nc1ccccn1)CCCC2 | 26.7µM* | 5.0 | 44.7µM* | 11.5% | 5.8% | -8.6%
CCN(CC)c1ccc(NS(=O)(=O)c2ccc3c(c2)CCCN3C(C)=O)c(C)c1 | . | . | 50.1µM* | -5.5%[57 µM] | 39.8µM* | 11.2µM*
CCC(C)NC(=O)C1CC(=O)N(CCc2ccc(F)cc2)C1 (stereo not drawn) | -24.2% | 10.8 | -3.2% | 34.9% | ? | .
CCOc1cc(CNc2ccc3c(c2)OCCO3)cc(Br)c1OCC | 1.1% | 17.9 | 44.7µM* | -76.0% | 25.1µM* | .
CN1CCN(c2cc(=O)n(C3CCCCC3)c(=O)[nH]2)CC1 | -10.0% | 9.9 | -15.5% | 26.9% | 7.5% | 35.5µM*
Cc1ccc(O)c(-c2n[nH]c3c2C(c2ccccc2F)N(Cc2ccco2)C3=O)c1 (stereo not drawn) | . | . | ? | -10.1% | -33.2% | -33.1%[59 µM]
CCc1cccc(C)c1NC(=O)CSc1n[nH]c(N)n1 | -1.3% | 4.3 | -1.0% | 45.8% | . | .
COc1ccccc1N1CCN(C(=O)c2c(C)cc(=O)oc2C)CC1 | -4.7% | 0.6 | -4.0% | 31.3% | -29.7% | -48.3%[12.7 µM]
C=C(C)C(=O)Nc1cccc(C2=NOC3(C2)C[C@@H](C(N)=O)N(C(=O)c2cc([N+](=O)[O-])cc([N+](=O)[O-])c2)C3)c1 (stereo partly drawn) | ? | -15.3 | 28.2µM* | 20µM* | 28.2µM* | ?
O=[N+]([O-])c1ccc(Nc2ccc(N3CCOCC3)cc2)c([N+](=O)[O-])c1 | -18.1% | 0.3 | ? | 31.6µM* | 11.2µM* | 22.4µM*
O=C(Nc1cccc(Cl)c1)Nc1ccc2nccnc2c1 | 1.3% | -7.4 | 3.2% | 31.5% | -21.9% | 50.1µM*
CC1=C(C(=O)NCc2ccc(Cl)cc2)C2(CCCCCC2)OC1=O | . | . | -14.9% | 19.9% | 1.8% | 0.2%[59 µM]
CCc1ccc(-n2c(Cc3ccccc3)n[nH]c2=S)cc1 | -18.2% | 0.1 | 22.4µM* | 9.9% | -27.1% | ?
O=C(CCS(=O)(=O)c1cccc2nonc12)NC1CCCCCC1 | -8.8% | 1.0 | -21.5% | 16.0% | 1.6% | -8.0%[2.33 µM]
CCOc1cccc(C2c3[nH]c4ccccc4c3CCN2C(=O)CSc2ccccc2)c1 (stereo not drawn) | . | . | -31.5% | 7.1%[57 µM] | -25.2% | -40.0%[59 µM]
Oc1ccccc1N1CCN(c2ncnc3scc(-c4ccccc4)c23)CC1 | -1.5% | 10.4 | ? | -24.2% | -24.6% | ?
C=CC[n+]1c(C)csc1Nc1ccc(C(=O)O)cc1 | -12.9% | 6.6 | -14.1% | 45.5% | ? | ?
OCCN1CCN(c2ncnc3c2ncn3[C@H]2CN(Cc3ccc(Cl)cc3)C[C@@H](CO)O2)CC1 | 2.3% | 0.6 | . | . | . | .
Cc1cc(C(=O)CCl)c(C)n1-c1cccc(S(=O)(=O)N2CCOCC2)c1 | 21.2µM* | -3.1 | -8.6% | -8.7% | ? | ?
C=CCn1c(CSc2nc3ccccc3s2)nnc1SCC(=O)NCCN1CCOCC1 | -4.8% | . | -5.2% | 24.3% | 8.7% | -1.9%
Cc1c(C(=O)Nc2ccccc2)csc1-c1ccccc1 | -8.7% | -7.0 | -17.9% | 10.4% | 3.6% | 16.4%
O=C(C1CCCN(Cc2ccccc2F)C1)N1CCCC1 (stereo not drawn) | 3.3% | 5.3 | 28.2µM* | ? | 56.2µM* | 39.8µM*
CCC(C)NC(=O)C1(N2C(=O)c3ccccc3C2=O)CCCC1 (stereo not drawn) | 6.9% | -2.2 | -8.2% | 30.5% | . | .
Nc1nc(-c2cccs2)cs1 | -23.3% | . | -24.4% | 11.1% | -37.9% | 79.4µM*
Cc1ccc(-c2nc(CN3CCCC(C(=O)N4CCOCC4)C3)c(C)o2)cc1 (stereo not drawn) | -11.3% | -10.1 | -11.7% | 3.8% | 8.6% | 80.1%
Cc1cc(NC(=O)CSc2nnc(-c3ccccc3Cl)o2)no1 | -4.8% | -7.3 | -27.8% | 7.8% | -3.3% | 11.0%
CSCCC(NC(=O)c1ccccc1)C(=O)Nc1ccc(C)cc1 (stereo not drawn) | -3.2% | 4.9 | -20.3% | 26.9% | -14.0% | -0.9%[59 µM]
O=C(O)c1occc1CSc1ccccc1 | -25.3% | -9.3 | -20.1% | -26.0% | 0.1% | ?
